A selection: hits, their analogues and other compounds. The true share with any hit is near 28%.
hDAT+cocaine = changed human dopamine transporter uptake under cocaine IC80. LLC-PK1 hDAT cells, [14C]-dopamine uptake with cocaine IC80; actives deviate in either direction. B-score at 10 µM. 1.3% of 110,000 active. AID 449768;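 active means Z score or B-score, a plate-position-corrected score, falls beyond the plate's 99.7% confidence bounds, in either direction; inactive means both scores lie inside the 99.7% bounds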;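 further: scored against the spread of the other compound wells on the same plate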
D1 mod = D1 dopamine receptor (human) allosteric modulation; P21728; HEK293 D1, CRE-luciferase, dopamine EC30 potentiation; actives deviate in either direction; B-score at 10 µM; 5.9% of 58,000 active;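 active means luminescence count or its row- and column-corrected plate score outside the 99.7% band of the plate's sample wells, on either side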
Target sequence (P21728 whole entry, looked up): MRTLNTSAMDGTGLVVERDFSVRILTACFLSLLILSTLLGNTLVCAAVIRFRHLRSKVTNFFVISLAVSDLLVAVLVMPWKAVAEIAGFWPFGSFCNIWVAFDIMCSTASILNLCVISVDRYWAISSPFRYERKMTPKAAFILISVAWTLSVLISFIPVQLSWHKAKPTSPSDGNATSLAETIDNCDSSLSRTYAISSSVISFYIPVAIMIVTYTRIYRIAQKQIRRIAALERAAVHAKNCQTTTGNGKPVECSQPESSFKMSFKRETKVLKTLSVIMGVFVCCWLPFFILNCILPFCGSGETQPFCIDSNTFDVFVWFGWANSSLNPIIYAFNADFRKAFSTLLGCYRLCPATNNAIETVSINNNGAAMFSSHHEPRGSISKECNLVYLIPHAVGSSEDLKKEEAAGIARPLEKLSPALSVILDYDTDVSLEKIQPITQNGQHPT
CYP2C19 act = activators of human cytochrome P450 2C19; P33261; recombinant CYP2C19, luciferin-H EGE luminescence; stronger effect = higher value; 0 = fully inhibited enzyme, 1 = untreated enzyme; activation factor at 5 µM; 96,000 tested, under 10 active; AID 1025;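 active means activation factor of at least 2 at 5 µM in the primary screen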;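 further: 0 = wells with 2.5 mM tranylcypromine and 1 = vehicle-only wells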
CYP2C9 act = increases human cytochrome P450 2C9 activity; AID 1024; P11712; activation factor at 5 µM; 1.4% of 96,000 active; recombinant CYP2C9, luciferin-H conversion, luminescence; stronger effect = higher value; factor 1 = untreated enzyme, 0 = blocked;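 active means activation factor of 2 or more for CYP2C9 at a 5 µM dose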;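 further: 0 = sulfaphenazole-blocked wells and 1 = vehicle-only wells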
CYP2C9 inh = human CYP2C9 inhibition | inhibition, % at 5 µM | P11712 | AID 777 | CYP2C9 Supersomes, luciferin-H conversion, luminescence | 20% of 96,000 active;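 active means blocking of liver enzyme CYP2C9 beyond about 50% at 5 µM, limit read from the data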
CYP2C19 inh = human CYP2C19 inhibition. 21% of 96,000 active. P33261. inhibition, % at 5 µM. CYP2C19 Supersomes, luciferin-H EGE luminescence, 30 min;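 active means CYP2C19 inhibition above a set limit at 5 µM in the primary screen, cut at about 50% in these data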;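 further: plate controls were negative control wells for no effect and 2.5 mM tranylcypromine positive control for full effect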
* marks the source's active call; other numbers are inactive results; nt = no result given.

SMILES	hDAT+cocaine	D1 mod	CYP2C19 act	CYP2C9 act	CYP2C9 inh	CYP2C19 inh
CC1CCN(C(=O)CSc2nc(N)cc(N)n2)CC1	0.47	1.3	1	1	0	2
Cc1ccc(N2C(=O)CSC2c2c(F)cccc2Cl)cc1 (stereo not given)	-1.3	nt	0.1	0.4	58*	93*
NC(=O)c1cc(S(=O)(=O)NC2CCCCC2)co1	-0.0094	nt	0.8	0.9	7	21
CC(C)c1ccc(OCC(=O)NCc2ccco2)cc1	0.0045	0.033	0.1	0.3	74*	90*
COc1cc(CNCc2ccncc2)cc(Br)c1OCc1ccccc1F	1.8	nt	0.1	0.1	91*	86*
Cc1cccc(C)c1NC(=O)N1C2CCCC1CC(NC(=O)C(C)(C)C)C2 (stereo not given)	-0.11	0.18	1	0.8	18	1
Cc1nn(-c2ccc(F)cc2F)c2c1-c1nc(N3CCCC3)ncc1CC2	-1.7	-5.9*	1	0.7	30	2
O=S(=O)(NCc1ccc(F)cc1)c1ccc2c(c1)OCCO2	-0.36	-0.34	0.4	2*	-95	60*
CN1CCN(CCCNC(=O)c2cn(C)c3ccc(S(=O)(=O)N(C)C)cc3c2=O)CC1	-0.29	0.28	1	1	4	1
CCOC(=O)N1CCC(NC(=O)C2CCN(S(=O)(=O)c3cnc[nH]3)CC2)CC1	-0.59	0.02	1	1.1	-8	1
CCN(C(=O)COc1cc(=O)n(C)c2ccccc12)c1cccc(Cl)c1	0.58	0.35	0.3	1.6	-57	69*
CC(=O)N1CCN(C(=S)c2ccc(-c3ccc(Cl)cc3)o2)CC1	0.048	nt	0.8	0.8	15	20
Cc1cc(/C=C(/C#N)c2cccc(Cl)c2)c(C)n1C	nt	nt	0.7	1	-2	32
O=C(CN1C(=O)CSC1=O)N1CCc2ccccc2C1	-0.88	-0.2	1.1	1	2	-11
COC(=O)c1ccc(OCC(=O)c2ccc(O)cc2O)cc1	-0.28	-0.45	0.6	0.8	19	38
Cc1ccc(S(=O)(=O)NC(=O)Nc2nnc(C3CC3)s2)cc1	-0.046	nt	1	0.9	5	5
C/C=C1\COC(C(=O)NCCCN2CCCC2=O)(C(F)(F)F)C=C1C=C(C)C (stereo not given)	0.6	nt	nt	nt	nt	nt
CCOC(=O)C(CC)Sc1nc(N)c(NC(=O)c2ccc(OC)c(OC)c2)c(=O)[nH]1 (stereo not given)	0.4	-1.1	1	1	0	0
CCN1CCN(C(c2nnnn2Cc2ccc3c(c2)OCO3)C(C)C)CC1 (stereo not given)	-0.18	nt	nt	nt	nt	nt
CCOc1ccc2nc(SCC(=O)NC3CCS(=O)(=O)C3)[nH]c2c1 (stereo not given)	-0.033	0.02	1	1	-2	0
CC(CCO)Nc1nc2c(c(=O)n(C)c(=O)n2C)n1Cc1cccc(Br)c1 (stereo not given)	2.3	0.98	0.4	0.5	49	60*
Cc1cccc(NC(=O)CC2C(=O)NCCN2C(=S)Nc2ccccc2)c1 (stereo not given)	-0.23	nt	0.8	0.7	28	19
Cc1cc2ncn(-c3ncnc4sc(C)c(C)c34)c2cc1C	0.45	1.3	0.1	0.2	83*	91*
C/C(N)=C(/C#N)C(=O)CSc1ncnc2ccccc12	-0.66	0.59	0.3	1	2	71*
CCn1c(SCC(=O)c2ccc3ccccc3c2)nnc1-c1ccco1	-0.35	nt	0.8	0.6	40	19
SMILES	hDAT+cocaine	D1 mod	CYP2C19 act	CYP2C9 act	CYP2C9 inh	CYP2C19 inh
Cc1nnc(NC(=O)Oc2ccccc2)s1	0.52	0.21	1.1	1.1	-14	-8
CCC(CC)c1nnc(NC(=O)Oc2ccccc2)s1	-0.092	nt	0.9	0.4	56*	5
Cc1cc(C)nc(-n2nc(C)c(Sc3ccc(F)cc3)c2N)n1	-0.0014	0.5	0.2	0.3	66*	79*
C=CCN(CC=C)C(=S)Nc1ccccc1	-0.26	nt	0.8	1	4	24
CCCS(=O)(=O)N1CCN(S(=O)(=O)c2ccccc2)CC1	0.23	nt	0.4	0.4	56*	61*
NCCCC[C@@H](C(=O)N1CCNCC1)n1cc([C@@H](N)CO)nn1	-0.9	nt	nt	nt	nt	nt
O=C(CSc1nnc(Cc2cccs2)n1-c1ccc(Cl)cc1)NCc1ccc2c(c1)OCO2	1.8	nt	0.6	0.5	54*	35
O=C(NC1CCCCC1)C(c1ccccc1)N(C(=O)c1cccs1)c1ccc2c(c1)OCO2 (stereo not given)	-1.2	nt	0.9	0.7	32	9
CCN(CCCn1c(SCC#N)nc2ccccc2c1=O)c1ccccc1	0.5	nt	0.2	0.1	93*	77*
O=C(COC(=O)CCCNC(=O)c1ccc(Cl)cc1)NC1CC1	0.5	-0.037	1.2	1.1	-12	-15
COc1ccc(S(=O)(=O)NCc2ccccn2)cc1	-0.28	nt	0.7	0.9	12	32
O=C1CN(C(=O)CSc2nnc(-c3ccccc3)n2Cc2ccc3c(c2)OCO3)c2ccccc2N1	1.4	0.66	0.4	0.6	37	63*
Cc1ccc(S(=O)(=O)N(C)CC(=O)Nc2nc3ccccc3s2)cc1	-2	0.75	0.8	1	2	16
CCOCCCNS(=O)(=O)c1ccc(Br)cc1	1	-0.37	0.1	1.3	-35	90*
O=C(NN1c2ccccc2CCc2ccccc21)c1ccccc1Br	0.1	nt	0.7	0.8	20	26
Cc1nn(C(C)C(=O)Nc2sc3c(c2C#N)CCCC3)c(C)c1[N+](=O)[O-] (stereo not given)	1.3	nt	0.8	0.4	61*	21
COC(=O)C1=NN(c2ccc(C)cc2)C2(S1)SC(C(C)=O)=C(C)N2c1ccccc1 (stereo not given)	1.4	nt	0.4	0.4	59*	58*
C=CCn1c(SCC(=O)c2ccccc2)nnc1-c1ccc2c(c1)OCO2	nt	-0.95	0.2	0.6	41	77*
CC(=O)c1cccc(NC(=O)C2CCCN(S(=O)(=O)c3cccc4cccnc34)C2)c1 (stereo not given)	-0.022	0.13	0.7	1.2	-15	30
CN(Cc1cccs1)S(=O)(=O)c1cccs1	-1.6	0.81	0.1	1.1	-10	92*
COc1ccccc1NS(=O)(=O)c1ccc(NC(C)=O)cc1	0.28	0.34	0.1	1.7	-73	93*
O=C1OCC2=C1C(c1ccc(F)cc1)Sc1ccccc1N2 (stereo not given)	-0.23	nt	0.2	0.2	75*	77*
CC(=O)OCc1c(COC(C)=O)[n+](=O)c2ccccc2n1[O-]	-1	nt	0.9	0.9	6	9
Cc1c(OCc2ccccc2)c(=O)ccn1Cc1ccccc1	1.2	nt	0.3	0.6	37	68*
CC1=CC(C)(C)N(C(=O)CSc2ncn[nH]2)c2ccc(C)cc21	-0.54	nt	0.1	0.4	55*	89*
Oc1ccc(Br)cc1/C=N/n1cnc2ccccc21	-0.39	-0.089	0.9	0.3	71*	6
O=C(O)Cc1c[nH]c2ccccc12	-0.46	nt	nt	nt	nt	nt

High-throughput results as filed in PubChem.
